In PubChem BioAssay AID1117319 (Southern Research Institute, 2015):
Hit rate of the full screen: of about 260,000 compounds, about 1,500 (0.58%) were called active. Not shown: some 5% with an inconclusive outcome.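 The calls were made as follows: active = inhibition above a set limit at one or more doses, reproduced on every date tested; inconclusive = results disagree between test dates, or hit never tested in dose response; inactive = the rest.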 Not all results are given here. Potency and affinity values are given separately.

target: Virion infectivity factor (Human immunodeficiency virus type 1 group M subtype B (isolate BH10)) + Virion infectivity factor (Human immunodeficiency virus type 1 group M subtype B (isolate BRU/LAI)) + Virion infectivity factor (Human immunodeficiency virus type 1 group M subtype B (isolate PCV12)) + Virion infectivity factor (Human immunodeficiency virus type 1 group M subtype B (isolate HXB2)) + DNA dC->dU-editing enzyme APOBEC-3G (Homo sapiens) (UniProt P69720+P69721+P69722+P69723+Q9HC16); assay: inhibitors of Vif binding to APOBEC3G peptide, primary screen, biochemical, TR-FRET, GST-Vif 1-94, biotin-A3G peptide, dose response retest (AID 1117319); conditions: active compounds read high;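 also: Vif residues 1-94 fused to GST binding biotinylated APOBEC3G peptide 110-148; 0% = full assay without inhibitor and 100% = GST in place of GST-Vif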

inhibition, inactive:
Cn1c(=O)c2c(nc(CN3CCN(Cc4ccccc4)CC3)n2Cc2ccc(F)cc2)n(C)c1=O 8.38%
COc1cccc(CNC(=O)CCc2nc3cc(S(=O)(=O)N4CCOCC4)ccc3n2C)c1 -1.52%
COc1ccc(-c2nnc(SCC(=O)c3ccc[nH]3)o2)cc1 0.99%
O=C(Oc1ccccc1-c1nnco1)c1ccc(Cl)cc1 5.13%
COc1ccccc1/C=C/C(=O)c1ccccc1 3.38%
COc1ccc(C=CC(=O)c2cc(O)ccc2O)cc1 -0.99%
COc1ccc(/C=C/C(=O)c2ccc(OC)cc2OC)cc1 -1.1%
COc1ccccc1C=CC(=O)C=Cc1ccccc1OC 7.01%
Cc1nc(C(=O)N/N=C/c2[nH]ncc2Br)cs1 8.49%
COc1ccc(O)c(C(=O)c2cnn(S(=O)(=O)c3ccc(C)cc3)c2)c1 4.82%
CC1(C)CN(c2ccccc2)N(Cc2ccc(F)cc2)C1=O -1.71%
NC(=O)C1(C(=O)O)OC1(c1ccc(Cl)cc1)c1ccccc1Cl (stereo not given) 5.1%
CCOc1ccc(NC(=O)c2ccc3c(SCC(=O)O)c4c(nc3c2)CCCC4)cc1 2.98%
CC(C)CCNC(=O)c1ccc2c(SCC(=O)O)c3c(nc2c1)CCCC3 25.7%
COc1cc(NC(=O)c2ccc3c(SCC(=O)O)c4c(nc3c2)CCC4)cc(OC)c1OC 22.2%
CCN(CC)CCCNC(=O)c1ccc2c(SCC(=O)O)c3c(nc2c1)CCC3 27.5%
CN1CCN(C(=O)c2ccc(CN3CCOCC3)cc2)CC1 -3.34%
Cc1cc(NS(=O)(=O)c2ccc(NC(=O)CSc3nnc(-c4ccco4)n3C)cc2)nc(C)n1 2.91%
O=C(Nc1ccccc1Cl)Nc1ccnn1C1CCN(C(=O)c2cscn2)CC1 5.94%
C=CCn1c(SCC(=O)NC2CC2)nc2ccccc2c1=O 1.47%
O=C(/C=C/Nc1ccc(F)cc1)c1ccco1 10.5%
O=C(/C=C/Nc1ccc(Oc2ccccc2)cc1)c1ccco1 12.6%
NS(=O)(=O)c1ccc(NC(=O)C2CCCN(S(=O)(=O)c3ccc(F)cc3)C2)cc1 (stereo not given) -11.9%
Cc1ccc(N(CC(=O)NCc2cccnc2)S(C)(=O)=O)cc1C -4.47%
COc1cccc(N(CC(=O)NCc2cccnc2)S(C)(=O)=O)c1 -2.81%
CN1CCN(c2ccccc2NC(=O)c2ccc(Br)o2)CC1 0.41%
O=C(Nc1ccccc1N1CCOCC1)c1ccc(Br)o1 7.09%
O=C(O)c1cc(-c2ccc(N3CCOCC3)cc2)nn1-c1ccc(F)cc1 18.4%
Cn1cnc(S(=O)(=O)N2CCc3ccccc32)c1 3.79%
c1cc2c3c(cccc3c1)NC1(CCCC1)N2 2.08%
c1cc2c3c(cccc3c1)NC1(CCCCC1)N2 10.4%
Cc1cc(=O)[nH]c(SCCCOc2ccc3c(c2)CCC3)n1 -0.15%
CCn1nnnc1SCC(=O)NCc1ccco1 21.2%
CCn1c(SCC(=O)NC(=O)NCc2ccco2)nnc1-c1cccs1 -5.61%
CC(C)n1nnnc1SCC(=O)NCc1ccco1 20%
Cn1c(SCC(=O)NCc2ccco2)nnc1-c1cccs1 -8.22%
Clc1ccccc1Cc1noc(CN2CCCCC2c2ccccn2)n1 (stereo not given) 2.88%
COc1cccc(OCc2nnc(SCC(=O)N3c4ccccc4Sc4ccc(Cl)cc43)o2)c1 8.84%
O=C(CN(C(=O)Cn1nnc(-c2ccc(F)cc2)n1)c1cnc2ccccc2c1)NCC1CCCO1 (stereo not given) -11.4%
Cc1cc(C)n2nc(-c3ccsc3-n3c(C)ccc3C)cc2n1 16.4%
Cc1cc(=O)n2[nH]c(-c3sccc3-n3c(C)ccc3C)cc2n1 -3.07%
O=C(c1ccccc1)c1n[nH]c(-c2ccccc2)cc1=O 0.47%
CCOC(=O)N1CCC(NC(=O)c2cnn3cccnc23)CC1 -2.64%
O=C(O)CCCC(=O)Nc1c(F)c(F)c(F)c(F)c1F 3.4%
O=C(CCSCCC(=O)Nc1c(F)c(F)c(F)c(F)c1F)Nc1c(F)c(F)c(F)c(F)c1F -9.21%
CN(C)c1nc(NNC(=O)c2ccccc2)nc(N(C)C)n1 -5.34%
C=CCn1c(SCC(=O)Nc2cc(C)on2)nc2sc(C)c(C)c2c1=O -2.76%
C=CCn1c(SCC(=O)c2cccs2)nc2sc(C)c(C)c2c1=O -46.6%
CCN(CC(=O)Nc1c(F)cccc1F)C(=O)c1ccc2c(c1)S(=O)(=O)N=C1CCCCCN12 -6.51%
COc1cc(/C=C/C(=O)OCC(=O)NCC2CCCCC2)ccc1O -4.25%
O=C(/C=C/c1ccc(O)c(O)c1)c1ccccc1O 13.2%
O=C(CCOc1ccccc1)Nc1ccc([N+](=O)[O-])cc1 5.33%
COc1ccc(NC(=O)CN(C)C(=O)c2cc(-c3ccc(Cl)cc3)nc3ccccc23)cc1 2.66%
COc1cccc(NC(=O)CN(C)C(=O)c2cc(-c3ccco3)nc3ccccc23)c1 23.7%
CCOc1ccc(NC(=O)CN(C)C(=O)c2cc(-c3ccco3)nc3ccccc23)cc1OCC -2.81%
Cc1ccc(NC(=O)CN(C)C(=O)c2cc(-c3ccco3)nc3ccccc23)cc1 55.7%
COc1ccc(NC(=O)CN(C)C(=O)c2cc(-c3ccc(OC)cc3)nc3ccccc23)cc1 -5.94%
COc1ccc(NC(=O)c2cc(C)nc3ccccc23)cc1S(=O)(=O)N1CCOCC1 -2.24%
Cc1ccc(NC(=O)c2cc(-c3ccco3)nc3ccccc23)cc1S(=O)(=O)N1CCOCC1 32.6%
CN(CC(=O)Nc1cccc(F)c1)C(=O)c1cc(-c2ccccc2)nc2ccccc12 -4.43%
